We go through twelve compounds from PubChem BioAssay (Tox21).

Assay [1] concerns the target Aryl hydrocarbon receptor (Homo sapiens) (UniProt P35869). Description: qHTS assay to identify small molecule that activate the aryl hydrocarbon receptor (AhR) signaling pathway (AID 743085).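 Also: HG2L7.5c1 human HepG2 liver cells with stably integrated DRE-driven firefly reporter; series mostly up to about 70 µM; nearly all actives have a fitted effect of over 15% in size.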 An outline of the steps: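 Luminescence read-out: ONE-Glo reagent, 30 min at room temperature, in HG2L7.5c1 HepG2 reporter cells treated 24 h at 37C. Viability was measured beforehand by CellTiter-Fluor fluorescence after 30 min at 37C.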

A short description of assay [2]: qHTS assay to identify small molecule that activate the aryl hydrocarbon receptor (AhR) signaling pathway - cell viability counter screen (AID 743086). Also: nearly all actives have a fitted effect of over 45% in size. Also: potency is read from the fitted curve at half-maximal effect. An outline of the steps:
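HepG2-AhR-luc (HG2L7.5c1) cells, 4000/well, treated 24 h at 37 C with compound; viability measured as CellTiter-Fluor fluorescence after 30 min in the same wells as the luciferase read.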

Assay [3] in a line: qHTS assay to identify small molecule antagonists of the peroxisome proliferator-activated receptor gamma (PPARg) signaling pathway - cell viability counter screen (AID 743194). Also: nearly all actives have a fitted effect of over 55% in size. Also: potency is read from the fitted curve at half-maximal effect. The following applies: Potency: co-treated with 50 nM rosiglitazone. An outline of the steps:
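Cytotoxicity counter screen in PPARg-bla HEK293H cells, same wells as reporter assay. Compounds plus 50 nM rosiglitazone (final) for 17 h at 37 C, then viability read by CellTiter-Glo luminescence.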

The nature of assay [4]: qHTS assay for small molecule agonists of the antioxidant response element (ARE) signaling pathway (AID 743202; active = well fitted activation curve with a large enough effect in the signal ratio in the repeat runs, not every such curve was filed as active; the % refers to the signal ratio; also: potency is read from the fitted curve at half-maximal effect). An outline of the steps: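 HepG2 ARE-bla reporter line, 2,000 cells/well; 5 h preincubation 37 C/5% CO2; compound (DMSO) 16 h 37 C; B/G FRET substrate 2 h RT; fluorescence intensity.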
Assay [5] in a line: qHTS assay for small molecule activators of the heat shock response signaling pathway (AID 743210; active = well fitted activation curve with a large enough effect in the signal ratio in the repeat runs, with a control signal flat, not every such curve was filed as active; the % refers to the signal ratio; also: series mostly up to about 63 µM). The essentials: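 Beta-lactamase reporter read-out: FRET substrate fluorescence after 2.5 h at RT, following 5 h compound treatment at 37 C of HeLa cells carrying HSE-driven bla reporter; quantitative HTS format.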
Assay [6] is described as follows: qHTS assay to identify small molecule agonists of the peroxisome proliferator-activated receptor delta (PPARd) signaling pathway - cell viability counter screen (AID 743211). Also: nearly all actives have a fitted effect of over 55% in size. Also: potency is read from the fitted curve at half-maximal effect. An outline of the steps: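 Read-out: CellTiter-Glo luminescence, 30 min RT, measured in the same wells as the beta-lactamase reporter. Cells: GeneBLAzer PPAR delta UAS-bla HEK293H, 3000 cells/well, compound exposure 17 h at 37C.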

A short description of assay [7]: qHTS assay to identify small molecule antagonists of the peroxisome proliferator-activated receptor delta (PPARd) signaling pathway - cell viability counter screen (AID 743213). Also: nearly all actives have a fitted effect of over 50% in size. The essentials:
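PPARd-bla HEK293H cells (3000/well) got compound plus 300 nM L165041 agonist for 17 h at 37 C. Viability in the same wells came from CellTiter-Glo luminescence after 30 min at room temperature.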

The nature of assay [8]: qHTS assay to identify small molecule agonists of the farnesoid-X-receptor (FXR) signaling pathway - cell viability counter screen (AID 743218). Also: nearly all actives have a fitted effect of over 45% in size. Also: potency is read from the fitted curve at half-maximal effect. An outline of the steps:
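Viability counter screen in the same wells: CellTiter-Glo luminescence, 30 min room-temperature incubation, measured after the beta-lactamase read. Cells were GeneBLAzer FXR-UAS-bla HEK 293T, compound-treated 16 h at 37C.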

In assay [9] the target is Bile acid receptor (Homo sapiens) (UniProt Q96RI1). Briefly: qHTS assay to identify small molecule agonists of the farnesoid-X-receptor (FXR) signaling pathway (AID 743220; active = well fitted activation curve with a large enough effect in the signal ratio in the repeat runs, not every such curve was filed as active; the % refers to the signal ratio). The essentials:
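FXR-UAS-bla HEK 293T cells carrying a UAS-driven beta-lactamase reporter were plated for 5 h at 37C/5% CO2, then exposed to DMSO-dissolved Tox21 10K compounds for 16 h at 37C. A LiveBLAzer B/G FRET substrate was loaded for 2 h at room temperature before fluorescence reading.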

The target in assay [10] is Vitamin D3 receptor (Homo sapiens) (UniProt P11473). Briefly: qHTS assay to identify small molecule agonists of the vitamin D receptor (VDR) signaling pathway (AID 743222; calls by dose curve). The essentials:
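Agonist mode, beta-lactamase reporter: fluorescence from LiveBLAzer B/G FRET substrate (2 h, room temperature) read after 16 h compound treatment at 37 C of VDR-bla cells, which were pre-incubated 4 h after seeding.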

For assay [11] the target is unchanged. Briefly: qHTS assay to identify small molecule antagonists of the vitamin D receptor (VDR) signaling pathway (AID 743223; active = well fitted inhibition curve with a large enough effect in the signal ratio in the repeat runs, not every such curve was filed as active; the % refers to the signal ratio). The essentials: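 Beta-lactamase reporter read-out: FRET substrate fluorescence after 2 h at room temperature, following 16 h exposure of VDR-bla cells to test compound plus 3 nM (final) 1alpha,25-dihydroxyvitamin D3 agonist at 37C.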

In assay [12] the target is Peroxisome proliferator-activated receptor gamma (Homo sapiens) (UniProt P37231). Description: qHTS assay to identify small molecule antagonists of the peroxisome proliferator-activated receptor gamma (PPARg) signaling pathway (AID 743191; calls by dose curve; also: nearly all actives have a fitted effect of over 30% in size; also: potency is read from the fitted curve at half-maximal effect). An outline of the steps: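 GeneBLAzer PPARg UAS-bla HEK293H cells, 5 h post-plating, exposed to compounds 17 h at 37C. LiveBLAzer B/G FRET substrate added for 1 h at room temperature; beta-lactamase reporter read by fluorescence intensity.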
Chain of Peroxisome proliferator-activated receptor gamma (Homo sapiens) (P37231 whole entry, looked up): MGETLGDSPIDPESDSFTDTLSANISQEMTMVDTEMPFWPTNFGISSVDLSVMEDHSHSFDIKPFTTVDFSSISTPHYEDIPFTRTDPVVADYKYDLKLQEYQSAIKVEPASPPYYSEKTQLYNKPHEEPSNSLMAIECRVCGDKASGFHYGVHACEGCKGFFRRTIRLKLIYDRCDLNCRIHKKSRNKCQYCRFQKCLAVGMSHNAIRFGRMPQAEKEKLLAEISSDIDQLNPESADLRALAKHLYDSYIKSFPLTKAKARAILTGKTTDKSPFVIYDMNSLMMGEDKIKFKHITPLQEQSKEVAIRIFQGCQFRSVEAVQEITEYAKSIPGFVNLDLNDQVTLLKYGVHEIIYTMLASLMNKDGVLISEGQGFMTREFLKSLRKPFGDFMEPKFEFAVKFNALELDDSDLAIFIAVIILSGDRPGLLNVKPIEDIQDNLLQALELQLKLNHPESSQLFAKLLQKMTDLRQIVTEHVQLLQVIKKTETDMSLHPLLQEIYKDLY

Assay [13] is described as follows: qHTS assay for small molecule agonists of the antioxidant response element (ARE) signaling pathway - cell viability counter screen (AID 743203; calls by dose curve; also: nearly all actives have a fitted effect of over 55% in size; also: potency is read from the fitted curve at half-maximal effect). The essentials:
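Viability counter screen: CellTiter-Glo luminescence, read after 30 min at room temperature, in ARE-bla HepG2 wells. Compound exposure lasted 16 h at 37C/5% CO2, following a 5 h pre-incubation of the cells after plating.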

Assay [14] concerns the target Peroxisome proliferator-activated receptor delta (Homo sapiens) (UniProt Q03181). Briefly: qHTS assay to identify small molecule agonists of the peroxisome proliferator-activated receptor delta (PPARd) signaling pathway (AID 743212; calls by dose curve). An outline of the steps:
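Read-out: beta-lactamase FRET fluorescence after 2 h room-temperature incubation with LiveBLAzer B/G substrate. Cells were HEK293H carrying a UAS-bla reporter for PPARd, treated at 37 C with DMSO-dissolved compounds.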

Assay [15] deals with Bile acid receptor (Homo sapiens) (UniProt Q96RI1). Briefly: qHTS assay to identify small molecule antagonists of the farnesoid-X-receptor (FXR) signaling pathway (AID 743217; active = well fitted inhibition curve with a large enough effect in the signal ratio in the repeat runs, not every such curve was filed as active; the % refers to the signal ratio). The essentials: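 Antagonist mode: chenodeoxycholic acid at 50 uM final stimulates a UAS-driven beta-lactamase reporter in HEK 293T FXR-bla cells during 16 h, 37C compound exposure. Read-out is FRET substrate fluorescence after 2 h at room temperature.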
Chain of Bile acid receptor (Homo sapiens) (Q96RI1 whole entry, looked up): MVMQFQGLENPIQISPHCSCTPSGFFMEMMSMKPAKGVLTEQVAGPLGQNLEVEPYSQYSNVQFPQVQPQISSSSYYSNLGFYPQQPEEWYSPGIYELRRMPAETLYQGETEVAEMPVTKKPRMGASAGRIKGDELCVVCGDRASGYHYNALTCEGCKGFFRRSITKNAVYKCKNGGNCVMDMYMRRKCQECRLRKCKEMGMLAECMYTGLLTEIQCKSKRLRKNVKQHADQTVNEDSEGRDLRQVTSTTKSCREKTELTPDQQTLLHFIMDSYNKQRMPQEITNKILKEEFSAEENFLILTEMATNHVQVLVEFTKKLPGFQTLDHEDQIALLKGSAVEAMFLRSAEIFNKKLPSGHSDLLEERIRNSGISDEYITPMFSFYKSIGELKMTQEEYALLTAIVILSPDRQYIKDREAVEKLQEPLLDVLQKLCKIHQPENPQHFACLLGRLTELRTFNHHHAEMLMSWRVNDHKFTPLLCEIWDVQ

Assay [16] in a line: qHTS assay to identify small molecule antagonists of the farnesoid-X-receptor (FXR) signaling pathway - cell viability counter screen (AID 743221; active = well fitted cell-killing curve with a large enough effect in the repeat runs, not every such curve was filed as active; also: nearly all actives have a fitted effect of over 50% in size; also: potency is read from the fitted curve at half-maximal effect). An outline of the steps:
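HEK 293T FXR-bla cells, 5 h pre-incubation; compound + CDCA 50 uM final, 16 h, 37 C; beta-lactamase FRET read first, then CellTiter-Glo luminescence, 30 min RT.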

Assay [17] concerns the target Peroxisome proliferator-activated receptor gamma (Homo sapiens) (UniProt P37231). Description: qHTS assay to identify small molecule agonists of the peroxisome proliferator-activated receptor gamma (PPARg) signaling pathway (AID 743094; active = well fitted activation curve with a large enough effect in the signal ratio in the repeat runs, not every such curve was filed as active; the % refers to the signal ratio). An outline of the steps:
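Agonist activity was taken from a beta-lactamase reporter (FRET substrate, 1 h at room temperature) in HEK293H cells carrying a PPARg UAS-bla construct. Compounds in DMSO were incubated 17 h at 37C after a 5 h cell pre-incubation.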

Assay [18] can be described thus: qHTS assay for small molecule activators of the heat shock response signaling pathway - cell viability counter screen (AID 743209). Also: nearly all actives have a fitted effect of over 50% in size. The essentials: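 Cytotoxicity counter screen run in the same wells as the heat-shock bla reporter assay: HeLa HSE-bla cells, 5 h compound exposure at 37 C, viability read by CellTiter-Glo luminescence.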
For assay [19], the target named is Peroxisome proliferator-activated receptor delta (Homo sapiens) (UniProt Q03181). Briefly: qHTS assay to identify small molecule antagonists of the peroxisome proliferator-activated receptor delta (PPARd) signaling pathway (AID 743215; active = well fitted inhibition curve with a large enough effect in the signal ratio in the repeat runs, not every such curve was filed as active; the % refers to the signal ratio;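 also: cells stimulated with agonist L165041 at 300 nM final during compound exposure; series mostly up to about 62 µM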). The essentials:
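Agonist L165041 (300 nM final) added with compound to PPARd-bla HEK293H UAS-bla reporter cells; 17 h incubation at 37 C. Read-out: LiveBLAzer FRET substrate, 2 h at room temperature, fluorescence intensity.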

Assay [20] in a line: qHTS assay to identify aromatase inhibitors - cell viability counter screen (AID 743084).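 Also: cells stimulated with testosterone during compound exposure; nearly all actives have a fitted effect of over 55% in size.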

Inconclusive results are not listed. Activity calls are given as the source filed them. Unless noted, calls follow the shape of the dose curve; as a rule, active = well fitted curve in the direction sought with a large enough effect in the repeat runs; inconclusive = weak or mixed curves; inactive = no such curve, though single readings can be large; an effect the other way counts as inactive or inconclusive.

Chain of Aryl hydrocarbon receptor (Homo sapiens) (P35869 whole entry, looked up): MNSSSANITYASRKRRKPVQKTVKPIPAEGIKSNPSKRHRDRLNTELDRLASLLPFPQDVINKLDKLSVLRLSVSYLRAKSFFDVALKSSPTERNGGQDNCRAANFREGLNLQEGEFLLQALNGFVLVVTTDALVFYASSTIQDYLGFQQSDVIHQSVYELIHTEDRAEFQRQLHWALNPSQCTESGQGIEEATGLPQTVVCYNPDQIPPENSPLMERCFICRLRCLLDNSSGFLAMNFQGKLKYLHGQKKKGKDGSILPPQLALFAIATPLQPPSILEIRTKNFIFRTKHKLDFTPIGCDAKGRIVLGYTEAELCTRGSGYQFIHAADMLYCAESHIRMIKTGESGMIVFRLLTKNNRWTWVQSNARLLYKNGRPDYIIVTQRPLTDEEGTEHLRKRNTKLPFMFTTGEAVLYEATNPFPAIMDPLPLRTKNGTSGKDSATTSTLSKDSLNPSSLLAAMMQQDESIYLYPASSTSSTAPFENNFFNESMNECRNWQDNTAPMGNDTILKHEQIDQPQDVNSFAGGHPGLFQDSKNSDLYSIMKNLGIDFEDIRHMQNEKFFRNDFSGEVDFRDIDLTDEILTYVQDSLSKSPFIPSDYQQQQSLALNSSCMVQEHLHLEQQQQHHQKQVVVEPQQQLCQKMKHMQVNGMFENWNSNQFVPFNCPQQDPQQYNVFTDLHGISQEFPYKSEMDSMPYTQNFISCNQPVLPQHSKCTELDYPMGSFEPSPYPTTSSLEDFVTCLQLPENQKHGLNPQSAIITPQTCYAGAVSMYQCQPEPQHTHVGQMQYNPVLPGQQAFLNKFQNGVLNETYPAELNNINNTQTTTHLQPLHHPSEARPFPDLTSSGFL
Chain of Vitamin D3 receptor (Homo sapiens) (P11473 whole entry, looked up): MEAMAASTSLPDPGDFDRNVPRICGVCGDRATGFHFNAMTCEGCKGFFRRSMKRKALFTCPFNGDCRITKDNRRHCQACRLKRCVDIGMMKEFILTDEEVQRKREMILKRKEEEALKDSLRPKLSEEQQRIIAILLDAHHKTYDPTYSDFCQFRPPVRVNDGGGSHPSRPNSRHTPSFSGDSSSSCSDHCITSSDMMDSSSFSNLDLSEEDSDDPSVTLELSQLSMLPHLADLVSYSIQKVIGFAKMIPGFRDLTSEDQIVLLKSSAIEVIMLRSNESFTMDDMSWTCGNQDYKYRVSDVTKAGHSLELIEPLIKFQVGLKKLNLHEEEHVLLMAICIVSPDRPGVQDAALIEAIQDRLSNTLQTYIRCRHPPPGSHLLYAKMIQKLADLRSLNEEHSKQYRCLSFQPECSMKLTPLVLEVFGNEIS
Chain of Peroxisome proliferator-activated receptor delta (Homo sapiens) (Q03181 whole entry, looked up): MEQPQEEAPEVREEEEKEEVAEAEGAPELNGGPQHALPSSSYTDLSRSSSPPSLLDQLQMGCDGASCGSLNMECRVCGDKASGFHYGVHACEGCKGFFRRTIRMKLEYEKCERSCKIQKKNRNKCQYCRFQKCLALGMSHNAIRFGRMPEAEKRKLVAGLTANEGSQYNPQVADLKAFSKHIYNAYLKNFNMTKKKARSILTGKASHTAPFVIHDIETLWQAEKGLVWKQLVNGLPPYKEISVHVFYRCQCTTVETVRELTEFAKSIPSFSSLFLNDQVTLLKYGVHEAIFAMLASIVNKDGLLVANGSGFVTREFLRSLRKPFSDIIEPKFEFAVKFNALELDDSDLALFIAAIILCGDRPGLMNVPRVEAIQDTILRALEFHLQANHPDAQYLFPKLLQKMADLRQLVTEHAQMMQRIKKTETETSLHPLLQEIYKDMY

Consider `CO/N=C(/C(=O)OC)c1ccccc1COc1ccccc1C`, for which the Potency entry in [1], in assay [2], in [3], in assay [6], in assay [7] and in assay [8] was “inactive” each time. Also, the Potency in [4] is 19.3 µM (active). For the same compound, the compound was called inactive in assay [5], in [9], in [10] and in assay [11].
Regarding `CCO[C@H]1O[C@@H]2OC3(C)CC[C@H]4[C@H](C)CC[C@@H]([C@H]1C)[C@@]24OO3`, the Potency entry in [12], in assay [3], in assay [13], in [7], in assay [15] and in assay [8] was “inactive” each time. In addition, the Potency entry in assay [16] is “inactive”. In addition, the outcome in assay [5], in assay [14], in [9], in [10] and in [11] was inactive.
For the compound `O=S1OC[C@@H]2[C@H](CO1)[C@]1(Cl)C(Cl)=C(Cl)[C@@]2(Cl)C1(Cl)Cl` (stereo partly drawn), the Potency entry in [1], in assay [2], in assay [17], in [12], in assay [7] and in [15] was “inactive” in each case. Further, the compound was called inactive in assay [10].
Turning to `O=C(N[C@H](c1ccccc1)[C@@H]1CN2CCC1CC2)c1c(Cl)ccc(C(F)(F)F)c1Cl`, the Potency result in assay [1], in assay [3] and in [7] was “inactive” throughout. The Potency is 39.2 µM (active) in [2]; 4.97 µM (active) in assay [12]; 49.3 µM (active) in assay [13]; 78.8 µM (active) in assay [6]; 70.2 µM (active) in assay [8]. In addition, the call in assay [5], in [9] and in [10] was inactive.
Consider `ClCc1cccc(Cl)c1`, for which the Potency entry in [12], in [3], in assay [13], in [6], in assay [7] and in assay [15] was “inactive” each time. For the same compound, the Potency entry in assay [8] and in assay [16] was “inactive” each time. Moreover, the call in assay [5], in assay [14], in assay [9], in assay [10] and in assay [11] was inactive.
With `CCn1cc[n+](C)c1`, the Potency entry in [2], in assay [3], in assay [4], in assay [13], in [18] and in assay [6] was “inactive” each time. The Potency result in [7], in assay [8] and in [16] was “inactive” throughout.
Regarding `C=CC(=O)OCC(C)O` (stereo not drawn), the Potency entry in [1], in assay [2], in assay [12], in [3], in assay [13] and in assay [18] was “inactive” in each case. Moreover, the Potency entry in assay [6], in [15] and in assay [16] was “inactive” each time. In addition, in assay [4], the Potency was 8.91 µM (active). Moreover, the call in assay [5], in assay [9] and in assay [10] was inactive.
As for `CC1Sc2c(C(=O)O)c(=O)c3cc(F)c(N4CCNCC4)cc3n21` (stereo not drawn), the Potency entry in assay [3], in [4], in assay [13], in assay [6], in [7] and in assay [19] was “inactive” each time. Further, the Potency entry in assay [15] and in assay [16] was “inactive” throughout. Besides, the call in [5], in assay [14], in assay [9] and in assay [10] was inactive.
Turning to `C[C@]12CC[C@H]3[C@@H](CCC4=CC(=O)CC[C@@H]43)[C@@H]1CC[C@@H]2OC(=O)CCC1CCCCC1`, the Potency result in [3], in assay [13], in assay [18], in [6], in [7] and in [8] was “inactive” throughout. Also, the Potency result in assay [16] is “inactive”. Further, the result in [5], in assay [14], in assay [10] and in assay [11] was inactive.
Turning to `C=C(C#N)CCC#N`, the Potency result in [1], in [2], in assay [17], in assay [12], in assay [3] and in assay [8] was “inactive” in each case. Besides, the compound was called inactive in assay [5] and in assay [10].
For `COc1ccc(-c2ccccc2)cc1NNC(=O)OC(C)C`, the Potency entry in assay [20] and in assay [3] was “inactive” throughout. Also, the Potency in assay [4] is 16 µM (active). Besides, the call in [5], in [9] and in assay [10] was inactive.
On to `CCC(C)(NC(=O)c1cc(Cl)c(C)c(Cl)c1)C(=O)CCl` (stereo not drawn), for which the Potency entry in assay [1] is “inactive”. Also, the Potency was 39.1 µM (active) in assay [3], 21.8 µM (active) in assay [13], 49.3 µM (active) in assay [6] and 55.3 µM (active) in assay [16].
